This passage reports outcome results from PubChem BioAssay (EPA / NIEHS).

The source made the active and inactive calls. How the source made its calls: active means hit-call score of the fitted dose curve at least 0.9, where 1 is the maximum; inactive means score below 0.9.

Read-out in the test: Cytochrome P450 (CYP24A1), CYP24A1 (gene 1591)
The test can be described thus: LTEA_HepaRG_CYP24A1: Life Technologies and Expression Analysis (LTEA) Assay for Cytochrome P450 (CYP24A1) using HepaRG (AID 2283478). The settings on record: mRNA level, 48 h; actives raise or lower the signal. The protocol: LTEA_HepaRG is a cell based, multiplexed-readout assay that uses HepaRG, a human liver cell line, with measurements taken at 48 hours after chemical dosing on a 96-well plate.LTEA_HepaRG_CYP24A1 is one of 102 assay component(s) measured in the LTEA HepaRG cell culture assay. It is a marker of NR mediated metabolism.Data from the assay component LTEA_HepaRG_CYP24A1 was analyzed into 1 endpoint. This assay endpoint, LTEA_HepaRG_CYP24A1, was analyzed with bidirectional fitting relative to DMSO as the negative control and baseline of activity. Using a type of inducible reporter, measures of mRNA induction for gain or loss-of-signal activity can be used to understand regulation of transcription factor activity. To generalize the intended target to other relatable targets, this assay endpoint is annotated to the cyp intended target family, where the subfamily is xenobiotic metabolism.
A total of 1060 chemcials from the ToxCast library were tested in eight-point concentration-response experiments. Cell culture and cytotoxicity assays were conducted at Thermo Fisher Scientific's Custom Services facility (Madison, WI). A single lot of human HepaRG cells (Thermo Fisher Scientific, Frederick, MD) was used for the cell culture experiments. 96-well format collagen type I coated plates of human HepaRG cells were prepared using established methods. Briefly, cryopreserved HepaRG cells were thawed, plated at a density of approximately 100,000 cells/well in HepaRG Thaw, Plate, and General Purpose media (HPRG770, Thermo Fisher Scientific), and incubated for 48 hours. 0.5% DMSO was selected as vehicle control to balance the requisite need of DMSO in HepaRG cultures to maintain differentiation (for example, baseline metabolism, proportions of hepatocytes vs. cholangiocytes), while enabling further hepatic receptor pathway activation (for example, PXR and CAR) in response to chemical exposure. 48 hours after plating, the culture medium was replaced with HepaRG Serum-Free Incudtion Media. Cells were exposed to each test chemical in duplicate and maintained in CO2 incubators for another 48 hours. Chemical plates were thawed to room temperature and 200x concentrations of treatment groups were prepared. 8-point conentration-reponse curves were made with the highest exposure at 100 uM, followed by half-log dilutions, all in 0.5% DMSO. Each test plate contained variouse controls, induction positive controls (1mM phenobarbital), cytotoxicity positive controls ([…] aflatoxin B1), vehicle controls (0.5% DMSO), and total lysis controls (0.5% DMSO). Cell morphology images were taken using an Essen IncuCyte FLR automated microscope, with six 96-well plates imaged in about 24 minutes. Images were captured and exported and JPEG files. Spent culture media was transfered to black-well plates for the LDH assay, and remaining media was sorted at -80 C for later use. Cells were treated with RLT buffer and frozen until shipped for gene expression analysis. Total RNA was isolated from the cell suspension in 75 uL of Buffer RLT (Qiagen, Germantown, MD 20874) by Quintiles/Expression Analysis (Durham, NC) using a custom isolation procedure. Total RNA from each plate well was transferred to a preamplification plate. Fluidigm's 96.96 Dynamic ArrayTM (Fluidigm, Amsterdam, the Netherlands) technology was used for gene expression analyses by quantitative reverse transcription polymerase chain reaction (qRT-PCR, performed by Quintiles/Expression Analysis, Durham, NC)89. Standard TaqManTM Assays (Applied Biosystems/ThermoFisher Scientific, Foster City, CA) were used to assess the expression of 93 genes selected based on their selectivity and sensitivity to important hepatic receptors known to be modulated by environmental chemicals; importance in human hepatocyte functionality; and hepatotoxicity. […]
As for `O=C1CCC(C2CCCCC2)CC1`, the compound was classed as inactive.

In the case of `c1ccc2ccccc2c1`, the call was inactive. For `CC(C)(C)c1csc(-c2cc3cc(OCc4ccccc4CC(=O)O)ccc3o2)n1` the value was “inactive”; for `CCCCCc1ccc(N)cc1`, “inactive”. For `CCCCOC(=O)c1ccc(O)cc1` the value was “inactive”; for `O=c1ccc2ccccc2o1`, “inactive”; for `CCCCCCCCCCCCO`, “inactive”.

Regarding `CN(C)C(=O)C1(N2CCCCC2)CCN(CC[C@@]2(c3ccc(Cl)c(Cl)c3)CN(C(=O)c3ccccc3)CCO2)CC1`, the outcome was inactive.

For the compound `CCCC(=O)OCCC(C)C`, the outcome was inactive. As for `NC(=O)c1nc(-c2cccc(-c3cc(F)ccc3OCC(F)(F)C(F)(F)F)c2)n[nH]1`, the entry is “inactive”; as for `CCCCCCCCCC(=O)O`, “inactive”; as for `O=C(O)c1ccccc1-n1cc(C(=O)O)c(=O)c2cc(Nc3c(F)cc(F)cc3Cl)c(Cl)cc21`, “inactive”.

Turning to `O=C1O[C@H]([C@@H](O)CO)C(O)=C1O`, the compound was classed as inactive. As for `CN(C)c1ccc(C(=C2C=CC(=[N+](C)C)C=C2)c2ccc(N(C)C)cc2)cc1`, the entry is “inactive”; as for `COc1cccc([C@H](O)C2CCN(CCc3ccc(F)cc3)CC2)c1OC`, “inactive”; as for `O=C1c2ccccc2C(=O)N1CCc1noc(-c2ccc(CN3CCCCCC3)s2)n1`, “inactive”.

Take `Clc1ccccc1C(c1ccccc1)(c1ccccc1)n1ccnc1`: the compound was classed as inactive.

As for `Cc1cc(F)ccc1-c1cc(N2CC[C@@H](O)[C@H]2CO)ncc1N(C)C(=O)C(C)(C)c1cc(C(F)(F)F)cc(C(F)(F)F)c1`, the outcome was inactive. For the compound `CC1=CC(=O)/C(=C(/C)O)C(=O)O1`, the outcome was inactive. For `COc1ccc2cc(S(=O)(=O)N[C@H](CC(=O)N[C@H](Cc3ccc(CN4[C@H](C)CCC[C@@H]4C)cc3)C(=O)N(C)C(C)C)c3ccc4c(c3)OCO4)ccc2c1` the value was “inactive”; for `CC[C@@H]1C[C@H](N(Cc2cc(C(F)(F)F)cc(C(F)(F)F)c2)C(C)=O)c2cc(C(F)(F)F)ccc2N1C(=O)OC(C)C`, “inactive”. As to `CCN(CC)C(=O)c1cc(S(=O)(=O)Cc2ccccc2)c(N2CCC(c3ccccc3)CC2)cc1N(CC)CCN(C)C`, the compound was classed as inactive. Take `CCCCCCCCOC(=O)c1cc(O)c(O)c(O)c1`: the result was inactive. As for `NCc1cccc(C2CCN(C(=O)c3ccc(C#Cc4ccccc4F)o3)CC2)c1`, the entry is “inactive”; as for `CO[C@H]1/C=C/O[C@@]2(C)Oc3c(C)c(O)c4c(O)c(c(/C=N/N5CCN(C)CC5)c(O)c4c3C2=O)NC(=O)/C(C)=C\C=C\[C@H](C)[C@H](O)[C@@H](C)[C@@H](O)[C@@H](C)[C@H](OC(C)=O)[C@@H]1C`, “inactive”. As for `O=C(O)c1ccccc1C(=O)OCc1ccccc1`, the entry is “inactive”; as for `Clc1cc(Cl)c2c(c1)N=C1CCCCCN1C2`, “inactive”; as for `Cc1ncc(CO)c(CO)c1O`, “inactive”.

Regarding `O=C(O)Cc1cc(I)c(Oc2ccc(O)c(I)c2)c(I)c1`, the compound was called inactive.

In the case of `CCCCCCCCOc1ccc(C(=O)c2ccccc2)c(O)c1`, the call was inactive. For the compound `OC12N=C(c3ccccc3)SC1Cc1cc(Cl)ccc12` (stereo not given), the outcome was inactive.

Turning to `c1ccc(C[n+]2cccc3ccccc32)cc1`, the compound was called inactive. As for `CC/C(=C(/CC)c1ccc(O)cc1)c1ccc(O)cc1`, the entry is “inactive”. For `COc1cc(C(=O)NC2CCN(C)CC2)ccc1Nc1ncc2c(n1)N(C1CCCC1)CC(F)(F)C(=O)N2C` the value was “inactive”; for `CCCCCCCCCCCC[N+](C)(C)C`, “inactive”; for `Cc1cc2c(cc1C(F)(F)F)N(C(=O)Nc1ccc(Oc3cccnc3C)nc1)CC2`, “inactive”. For `CN1C(=O)CC[C@H]1c1cccnc1` the value was “inactive”; for `CCCCOC(=O)CC(CC(=O)OCCCC)(OC(C)=O)C(=O)OCCCC`, “inactive”.

With `CCCOC(=O)c1cc(O)c(O)c(O)c1`, the compound was called inactive.

As to `O=C(Nc1ccc(Cl)cc1)Nc1ccc(Cl)c(Cl)c1`, the call was inactive.
